# PubChem BioAssay (EPA / NIEHS)
# Some structures have more than one record in an assay (separate samples or runs), and their calls can disagree. Activity calls are given as the source filed them. How the source made its calls: active means hit-call score of the fitted dose curve at least 0.9, where 1 is the maximum; inactive means score below 0.9.
# Target: CCAAT/enhancer-binding protein beta (Homo sapiens) (UniProt P17676)
# Test: ATG_C_EBP_CIS: Attagene CIS-FACTORIAL HepG2 Assay for human CCAAT/Enhancer Binding Protein (C/EBP) beta (AID 2282927)
# Conditions: HepG2 Attagene cis-factorial transcription factor reporter; actives raise or lower the signal
# Experimental: ATG_CIS is a cell-based, multiplexed-readout assay that uses HepG2, a human liver cell line, with measurements taken at 24 hours after chemical dosing in a 24-well plate.ATG_C_EBP_CIS is one of 52 assay component(s) measured or calculated from the ATG_CIS assay. It is designed to make measurements of mRNA induction, a form of inducible reporter, as detected with fluorescence intensity signals by Reverse transcription polymerase chain reaction (RT-PCR) and Capillary electrophoresis technology.Data from the assay component ATG_C_EBP_CIS was analyzed into 1 assay endpoint. This assay endpoint, ATG_C_EBP_CIS, was analyzed with bidirectional fitting relative to DMSO as the negative control and baseline of activity. Using a type of inducible reporter, measures of mRNA for gain or loss-of-signal activity can be used to understand the reporter gene at the transcription factor-level as they relate to the gene CEBPB. Furthermore, this assay endpoint can be referred to as a primary readout, because this assay has produced multiple assay endpoints where this one serves a reporter gene function. To generalize the intended target to other relatable targets, this assay endpoint is annotated to the dna binding intended target family, where the subfamily is basic leucine zipper.
# Human liver HepG2 cells are transiently transfected with multiple reporter transcription units (MRTUs) in 6-well plates using FuGene 6 reagent (Roche; 3 ml FuGene/1 mg DNA). The MRTU constructs are regulated by a cis-regulating element (promoter). […] A major difference between the CIS and TRANS system is that in CIS activities of endogenous TFs are measured, whereas the TRANS assay evaluates changes in activities of exogenous, chimeric NR-Gal4 proteins. […] At the end of 24 hour incubation, total RNA was isolated using TriZol reagent (Invitrogen). The isolated RNA is then reverse-transcribed using oligo(dT) primer and Mo-MLV reverse transcriptase (Invitrogen) with DNAse I (Ambion) treatment for 30 min. The one-tenth of the produced cDNA was amplified by PCR using Taq DNA polymerase (Invitrogen) and two reporter sequence-specific primers. The PCR products were fluorescently labeled by primer extension with 6-arboxyfluorescein (6-FAM) 5'-labeled reporter sequence-specific primer (2 min at 95 C, 20 s at 68 C and 10 min at 72 C) and these products were digested with 5U of HpaI (New England Biolabs) for 2h at 37 C. The fragments were purified using Qiaquick PCR columns (Qiagen), analyzed on an ABI 3130xL genetic analyzer (Applied Biosystems) with peak positions identified by using a set of X-rhodamine (ROX)-labeled MapMarker1000 molecular weight standards (BioVentures). The raw capillary electrophoresis data was processed using Attagraph software (Attagene).
# Sequence of CCAAT/enhancer-binding protein beta (Homo sapiens) (P17676 whole entry, looked up): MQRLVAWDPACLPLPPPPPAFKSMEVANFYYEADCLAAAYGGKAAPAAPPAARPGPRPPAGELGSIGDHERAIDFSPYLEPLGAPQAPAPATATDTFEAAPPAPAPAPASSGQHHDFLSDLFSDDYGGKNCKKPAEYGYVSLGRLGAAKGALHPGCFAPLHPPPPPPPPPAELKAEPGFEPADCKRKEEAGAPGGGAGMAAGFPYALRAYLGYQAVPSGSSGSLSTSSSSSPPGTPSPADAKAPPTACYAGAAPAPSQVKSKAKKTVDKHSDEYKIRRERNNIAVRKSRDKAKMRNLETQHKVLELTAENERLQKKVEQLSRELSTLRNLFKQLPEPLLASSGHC
Structure (SMILES),outcome,AC50
CCCCCCCCSCc1cc(C)c(O)c(CSCCCCCCCC)c1,inactive,
CCCc1ccc(N)cc1,inactive,
C/C=C(\C)C(=O)OC/C=C(\C)CCC=C(C)C,inactive,
CCCCCCCCCO,inactive,
NC(=O)NC(N)=O,inactive,
CCCCC/C=C\C=C\C(=O)OCC,inactive,
C=C1CC[C@H]2O[C@]2(C)CC[C@@H]2[C@@H]1CC2(C)C,inactive,
C=CC(C)(CCC=C(C)C)OC(=O)CC (stereo not given),inactive,
COC(=O)C(C)Oc1ccc(Oc2ncc(C(F)(F)F)cc2Cl)cc1 (stereo not given),inactive,
O=C(O)c1ccc(C(=O)O)c(C(=O)O)c1,inactive,
FC(F)(F)c1ccc(Cl)c(Cl)c1,inactive,
CC(=O)OC(C)(C)C1CC=C(C)CC1 (stereo not given),inactive,
[Cu+],inactive,
CCCCCC1CCC(=O)O1 (stereo not given),inactive,
CC(C)=CC(=O)O,inactive,
C1=COCCC1,inactive,
CCCCCCCCCCCCOC(C)=O,inactive,
OCCCO,inactive,
O=S1(=O)CC=CC1,inactive,
c1ccc2c(c1)-c1ccc3ccc4cccc5cc-2c1c3c45,inactive,

Structure (SMILES),outcome,AC50
ClCCOCCOCCCl,inactive,
[Cl][Dy]([Cl])[Cl],inactive,
C=CCCCCCCCCC(=O)OCC,inactive,
C#C[C@]1(O)CC[C@H]2[C@@H]3CCc4cc(O)ccc4[C@H]3CC[C@@]21C,inactive,158 µM (active)
CC(=N[Si](C)(C)C)O[Si](C)(C)C,inactive,
CC(=O)c1ccc2ccccc2c1,inactive,
CC(CCO)CC(C)(C)C (stereo not given),inactive,
CC(C)C(=O)c1ccccc1,inactive,
CC1(C)CC(N)CC(C)(CN)C1 (stereo not given),inactive,
COc1ccc2[nH]cc(CCNC(C)=O)c2c1,inactive,
CCCC1CCOC(C)S1 (stereo not given),inactive,
N#CCCNCCC#N,inactive,
O=c1cc[nH]cc1,inactive,
C=C(C)C(=O)OCCC[Si](OC)(OC)OC,inactive,
CCCCCC1C(=O)CCC1CC(=O)OC (stereo not given),inactive,
c1ccc(Cc2ccccc2)cc1,inactive,
CC(C)(C)c1cc(CCC(=O)OCCSCCOC(=O)CCc2cc(C(C)(C)C)c(O)c(C(C)(C)C)c2)cc(C(C)(C)C)c1O,inactive,
C[C@]12CC[C@@H]3c4ccc(O)cc4CC[C@H]3[C@@H]1CC[C@@H]2O,inactive,
CC(C)N1C(=O)c2ccccc2C1=O,inactive,
